Reference: PubChem BioAssay AID1508615 (Milbrandt Lab, Department of Genetics, Washington …, 2020)
The whole screen tested about 1,600 compounds, of which about 20 (1%) were called active. The list comes from a sample in which actives are over-represented; it also holds similar structures and randomly drawn compounds. A number with no mark means an inactive call.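 Rule for the calls: active = ratio of uncleaved NAD to its breakdown product ADP-ribose above 4, meaning the enzyme was inhibited; inactive = the rest.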

These compounds were tested against NAD(+) hydrolase SARM1 (Homo sapiens) (UniProt Q6SZW1) (assay: inhibition of SAM-TIR NAD hydrolysis to ADPR – cell lysate, HPLC readout, primary screen (AID 1508615;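 note: substrate NAD at 5 µM with 60 min at 37 °C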)). Conditions: HEK293T SAM-TIR lysate, NAD/ADPR ratio by HPLC; at 5 µM; stronger effect = higher value.
Chain of NAD(+) hydrolase SARM1 (Homo sapiens) (Q6SZW1 whole entry, looked up): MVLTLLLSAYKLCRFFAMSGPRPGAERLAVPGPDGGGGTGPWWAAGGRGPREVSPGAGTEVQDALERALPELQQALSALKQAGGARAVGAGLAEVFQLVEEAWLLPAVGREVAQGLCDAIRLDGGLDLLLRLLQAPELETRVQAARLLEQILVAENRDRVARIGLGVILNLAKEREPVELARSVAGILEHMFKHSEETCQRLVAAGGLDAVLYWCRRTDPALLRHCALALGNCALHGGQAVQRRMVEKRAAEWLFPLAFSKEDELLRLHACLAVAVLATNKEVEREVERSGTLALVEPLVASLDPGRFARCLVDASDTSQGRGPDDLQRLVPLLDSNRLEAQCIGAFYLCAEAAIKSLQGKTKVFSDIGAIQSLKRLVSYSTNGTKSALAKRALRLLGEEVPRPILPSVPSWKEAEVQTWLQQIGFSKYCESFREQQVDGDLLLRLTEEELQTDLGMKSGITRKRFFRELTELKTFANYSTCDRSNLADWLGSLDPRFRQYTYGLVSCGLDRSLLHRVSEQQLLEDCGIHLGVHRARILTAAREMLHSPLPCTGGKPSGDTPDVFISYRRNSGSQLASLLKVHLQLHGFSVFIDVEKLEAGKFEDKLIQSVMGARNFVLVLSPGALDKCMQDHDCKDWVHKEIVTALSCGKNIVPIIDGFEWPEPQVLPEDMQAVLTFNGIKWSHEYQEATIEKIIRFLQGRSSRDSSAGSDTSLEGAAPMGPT

Row | SMILES | NAD/ADPR ratio
1 | CCCCOc1ccc(NC(=O)Nc2nnc(C)s2)cc1 | 3
2 | O=[N+]([O-])c1cc2cccnc2c2ncccc12 | 3
3 | Cc1cnc2cc(Cl)ccc2c1SCC(=O)O | 3
4 | O=c1oc(-c2ccccc2)c(-c2ccccc2)c2ccccc12 | 3
5 | c1ccn(CCc2ccncc2)c1 | 3
6 | Cc1ccc(N=Nc2c(N)nn(-c3ccccc3)c2N)cc1 | 3
7 | COc1ccc2c(c1)c1ccc3c(c1n2C)C(=O)C=CC3=O | 7.6 (active)
8 | CSc1cccc(NC(=O)Nc2nc3c(C)cccc3s2)c1 | 3
9 | CN(NC(=O)C(=O)NCc1ccco1)C(=O)NC1CCCCC1 | 3
10 | Nc1ccc(Br)cc1Br | 3
11 | Cn1c2ccccc2c2ccc3c(c21)C(=O)C=CC3=O | 12.5 (active)
12 | CSc1nc(Cl)cc(=O)[nH]1 | 3
13 | S=c1cn[nH]c2ccccc12 | 3
14 | COc1cccc(NC(=S)Nc2ccc(O)cc2)c1 | 3
15 | Nc1ccc(C(=O)Oc2ccc([N+](=O)[O-])cc2)cc1 | 3
16 | O=C1OCC/C1=C\OCCCO/C=C1\CCOC1=O | 3
17 | CCOC(=O)c1ccc(NC(=O)Oc2cc(C)c(Cl)cc2C(C)C)cc1 | 3
18 | Cc1ccc(S(=O)c2ccc([N+](=O)[O-])c3nonc23)cc1 (stereo not drawn) | 13.2 (active)
19 | CN1CN(C)C(c2ccncc2)=C1c1ccncc1 | 3
20 | Cc1ccc(N=Nc2ccc(C)cc2NC(=O)Nc2ccccc2F)cc1 | 3
21 | CC(NC(=O)c1ccc(Cl)c(Cl)c1)c1ccc(-c2ccccc2)cc1 (stereo not drawn) | 3
22 | Cc1ccc([N+](=O)[O-])cc1NC(=O)Nc1cccc(F)c1 | 3
23 | Clc1nc2nc3n(c2nc1Cl)CCC3 | 3
24 | Cc1c(N2CCCC2)cc2c(c1NC(=O)c1ccccc1Cl)C(C)(C)CC2(C)C | 3
25 | O=C(O)C(Cc1ccccc1N(CCO)CCO)N1C(=O)c2ccccc2C1=O (stereo not drawn) | 3

Row | SMILES | NAD/ADPR ratio
26 | C(=C\c1ccccn1)/c1ccccn1 | 3
27 | Cn1c(=O)c2[nH]c(COc3ccc(C(C)(C)C)cc3)nc2n(C)c1=O | 3
28 | CC1=C(C#N)C(C)(C)C(C#N)=C(C)N1 | 3
29 | Oc1ccc(Cc2ccccc2Cl)c(O)c1 | 3
30 | Cc1ccc(S(=O)(=O)N(C)C)cc1[N+](=O)[O-] | 3
31 | CC1=C(c2ccccc2)C=NNCC1=O | 3
32 | CCOC(=O)c1ccc2c(c1)NCc1cccc(OC)c1O2 | 3
33 | Cc1cc2cc3c(=O)[nH]c(=O)cc-3n(CC(O)C(O)C(O)CO)c2cc1C (stereo not drawn) | 3.3
34 | Cc1nc2ccc(Cl)cn2c1[N+](=O)[O-] | 3
35 | O=C(O)C(c1ccccc1)C1(O)CCCCC1 (stereo not drawn) | 3
36 | Cn1ncc2c(Nc3ccccc3Cl)nc(Nc3ccccc3Cl)nc21 | 3
37 | O=C(Nc1ccc(C(=O)O)c(O)c1)c1ccccc1 | 3
38 | O=C1CCC(NC(=O)c2ccccc2)C(=O)N1 (stereo not drawn) | 3
39 | NC(=O)N/N=C1\CC2CC1C1C=CCC21 (stereo not drawn) | 3
40 | CCOC(=O)/C(C#N)=C1\SS/C(=C(/C#N)C(=O)OCC)S1 | 7.9 (active)
41 | CC(C)(NC(=O)c1cc(Cl)c2ccccc2c1O)C(=O)O | 3
42 | N/C(CC(=O)Nc1cc(C(F)(F)F)ccc1Cl)=N\O | 3
43 | Cc1ccc(NC(=S)NC(=O)c2ccccc2)cc1NC(=S)NC(=O)c1ccccc1 | 3
44 | CCCCOP(=O)(OCCCC)C1(C)CC(=O)CC(C)(C)C1 (stereo not drawn) | 3
45 | OC(c1cc(-c2ccc(Cl)cc2)nc2ccccc12)C1CCCCN1 (stereo not drawn) | 3
46 | CCCCCn1cnc2c(=S)nc(N)[nH]c21 | 3
47 | Cc1cc(NC(=O)c2ccccc2)nc(C)n1 | 3
48 | O=C(O)CCC1(c2ccccc2)NC(=O)NC1=O (stereo not drawn) | 3
49 | COC(=O)C1(C(=O)OC)C2C(=O)C3C(C21)C3(C(=O)OC(C)(C)C)C(=O)OC(C)(C)C (stereo not drawn) | 3
50 | O=S(=O)(O)c1ccc2c(c1)C(C(Cl)(Cl)Cl)OC(C(Cl)(Cl)Cl)O2 (stereo not drawn) | 3

Row | SMILES | NAD/ADPR ratio
51 | C1=CC2(C=C1)OC21CCC2(C=CC3(C2)OC3C2CCCCC2)CC1 (stereo not drawn) | 3
52 | CC1(C)CC(=O)C(CC(=O)c2ccccc2)=C(NN=C(N)N)C1 | 3
53 | COc1cc2c(O)cc(C(=O)O)c(-c3cc(OC)c(OC)c(OC)c3)c2cc1OC | 3
54 | O=C1c2cc([N+](=O)[O-])ccc2-c2cc(Br)c(N=C(NO)C(F)(F)F)cc21 | 3
55 | NC(=O)SCC(=O)Nc1ccccc1C(=O)O | 3
56 | O=c1c2ccccc2ncn1-c1ccc(Cl)cc1 | 3
57 | Oc1ccccc1-c1nc2c3ccccc3c3ccccc3c2[nH]1 | 3
58 | CCOc1ccc(NC(=O)N(O)C2(C#N)CCCCC2)cc1 | 3
59 | C(=C\c1ccncc1)/c1ccncc1 | 3
60 | c1ccc2c(c1)cnc1ccccc12 | 3
61 | Nc1nc(Cl)cc(Nc2ccccc2Cl)n1 | 3
62 | Cc1cc(=O)c2cc(C(=O)c3ccccc3)ccc2[nH]1 | 3
63 | O=C(c1cccnc1)C1Cc2ccccc2C1=O (stereo not drawn) | 3
64 | Cc1ccc(/C=C2\CCOC2=O)cc1 | 3
65 | N#Cc1cnn(-c2cccc(Cl)c2)c1-n1cccc1 | 3
66 | O=[N+]([O-])c1cccc(/C=C/c2ccccn2)c1 | 3
67 | O=C(/C=C/c1cccnc1)c1ccccc1O | 3
68 | Cc1[nH]c(=S)[nH]c(=O)c1CCC1OCCO1 | 3
69 | COc1cc(CC(=O)C(=O)O)oc(=O)c1 | 3
70 | Cc1nc2c(O)cccc2cc1CO | 3
71 | C#CCSc1nnnn1-c1ccc(Br)c(C)c1 | 3
72 | Cc1ccc(-c2nc(-c3nccc4ccccc34)oc2-c2ccccc2)cc1 | 3
73 | COC(=O)Nc1csc2c1NC(=O)CCCC2 | 3
